NS1 function inh: inhibitors of influenza NS1 protein function. Potency, µM (series often up to 46.1 µM), without a hit: top-dose activity, positive = more growth. 270,000 compounds, 0.4% hits; also: potency is read from the fitted curve at half-maximal effect; actives are rising curves; nearly all actives have a fitted effect of over 50% in size
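A cell-based growth assay was used: compounds that relieve NS1-induced slow growth of budding yeast raise OD600. Assay medium was yeast nitrogen base with ammonium sulphate and -URA supplement, pH 6.0, with 2% galactose.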
CHX counter: affects cycloheximide protein synthesis inhibition readout, counter-screen. max response, %. AID 2314. 300,000 compounds, 12% hits. cell reporter, cycloheximide protein synthesis inhibition counterscreen; in the data active = max response mostly above about 13%, no sharp cut-off; inactive = mostly below about 14%; also: read at 38.3 µM for the half of the compounds with a filed dose; 0% is about no effect
Shiga inhibitor: inhibitors of Shiga toxin in Vero cells; AID 2315; 290,000 compounds, 9.2% hits; Vero cells, Shiga toxin protein synthesis inhibition reporter; inhibition, % at 38.7 µM; in the data active = inhibition mostly above about 28%, no sharp cut-off; inactive = mostly below about 43%; also: 0% is about no effect
SARS PLP yeast: inhibitors of SARS-CoV papain-like protease in yeast; 330,000 compounds, 0.19% hits; AID 485353; S. cerevisiae expressing SARS-CoV PLpro, growth rescue; Potency, µM (titrated, usually from 32.9 µM), for the others: top-dose activity, positive = growth rescue, usual class: activators; also: potency is read from the fitted curve at half-maximal effect; 0% is about no effect; nearly all actives have a fitted effect of over 55% in size
An asterisk follows results filed as active; ? = inconclusive; / = not tested or not shown; + = active, no number. A selection: hits, their analogues and other compounds. The true share with any hit is near 12%. Unless noted, calls follow the shape of the full dose curve.

SMILES	NS1 function inh	CHX counter	Shiga inhibitor	SARS PLP yeast
Cc1noc(C)c1COC(=O)c1ccc(S(=O)(=O)NCc2ccco2)cc1	-6%	16*	56	-5%
N#Cc1c(NC(=S)NC(=O)C2CCCC2)sc2c1CCCCC2	12%	23*	27*	-41%
CSc1ccc(/C=N/NC(=O)c2sccc2C)cc1	9%	46*	64*	-27%
CC(C)c1nc2ccc(NC(=O)C3CCCCC3)cc2[nH]1	-13%	6	19	7%
O=C(CSc1nc2ccccc2s1)Nc1ccc2c(c1)oc1ccccc12	18%	7	-16	24%
Cc1ccc(CSc2nnc(SCC(=O)N/N=C/c3ccccc3OCC(=O)O)s2)cc1	12%	21*	44*	-3%
C#CCSc1nc(-c2cccs2)ccc1C#N	3%	0	-1	4%
Cn1c(=O)[nH]c(=O)c2c1nc(N1CCOCC1)n2CCCSc1ncccn1	-10%	11*	-4	3%
COc1ccccc1N1CCN(/N=C\c2ccc(C)o2)CC1	-2%	45	100*	-9%
Cc1ccc(NC(=O)c2cc(C)no2)cc1	-5%	59*	80*	-3%
O=C(Cc1ccccc1)Nc1ccc(C(=O)NCc2ccccc2)cc1	20%	5	10	11%
Cn1c(CCN2CCOCC2)nc2cc(NC(=O)c3cccs3)ccc21	0%	16	-11	0%
CCOc1ccc2nc(NC(=O)COC)sc2c1	-8%	34*	114	-4%
Cc1ccc(Nc2nc(-c3cccnc3)cs2)cc1Cl	-62%	44*	78	-6%
O=C(Nc1ccccc1)C1=C[C@@H](C2CCCCC2)C[C@@H](OCc2ccc(CO)cc2)O1	16%	40*	84*	-2%
Cc1ccc(CNC(=O)CCS(=O)(=O)c2cc3c(cc2Cl)NC(=O)CO3)cc1	-9%	13	-6	-3%
CCOC(=S)SCC(=O)Nc1nc(-c2ccccc2)cs1	-5%	1	14	-11%
Cc1ccccc1C(=O)NNC(=O)c1ccoc1C	5%	2	20	?
CCn1c(C)nc2cc(C(=O)OC)ccc21	0%	3	10	0%
c1ccc(-c2cn3c(n2)CCC3)cc1	20%	7	5	1%
O=C(CSc1nc(-c2ccccc2Cl)ns1)NCc1ccc2c(c1)OCO2	6%	-1	-11	-17%
COc1ccc(CCNC(=O)c2ccccc2NS(=O)(=O)c2c(F)cccc2F)cc1	4%	-4	-5	1%
O=C(CSc1nnc(-c2ccco2)n1Cc1ccccc1)c1ccccc1	-24%	38*	72*	4%
C=CCn1c(=O)c(C(=O)Nc2ccccc2C)c(O)c2ccccc21	7%	19*	20	-10%
O=C(c1ccc(C(F)(F)F)cc1)n1ccc(-c2cccs2)n1	-2%	-3	-10	-1%
SMILES	NS1 function inh	CHX counter	Shiga inhibitor	SARS PLP yeast
O=C1CCC(C(=O)OC(C(=O)Nc2ccc([N+](=O)[O-])cc2Br)c2ccccc2)=NN1 (stereo unspecified)	/	/	/	-11%
CCOc1ccccc1-c1ccc(C(=O)O)s1	/	44*	+	/
O=C(Nc1ccccc1)c1ccsc1	-9%	27*	54	-28%
CCOC(=O)c1nn(-c2ccc(C)cc2)c(=O)c2c(N)scc12	7%	1	-4	-13%
CSc1cccc(NC(=O)c2cnccn2)c1	-8%	31*	39	-5%
COCCn1c(SCC(=O)Nc2cc(C)on2)nnc1C(C)C	-10%	-3	-10	-3%
Cc1cc2oc(=O)cc(CN3CCCCC3C)c2cc1C (stereo unspecified)	6%	-1	1	-2%
Fc1cccc(F)c1/C=C/c1ccc2ccccc2n1	-21%	24*	54*	-35%
Cc1csc(NC(=O)c2ccco2)n1	-2%	-3	-4	1%
Cc1c(OC(=O)N(C)C)ccc2c1O/C(=C\c1ccco1)C2=O	-7%	47*	91*	-4%
COc1ccccc1Oc1ccc(NC(=O)c2ccccc2C)cc1	-1%	15	62	-1%
CSc1ccc(CNc2ccc(C)cc2)cc1	-12%	36*	80*	0%
Cc1ccc(Cn2c(=N)c(C(=O)NC3CCCCC3)cc3c(=O)n4ccccc4nc32)cc1	7%	-2	-3	-3%
COC(=O)CN(c1cc([N+](=O)[O-])ccc1OC)S(C)(=O)=O	13%	6	-4	-2%
Cc1cnc(CNC(=O)c2ccc3oc(C(C)C)nc3c2)[nH]1	-10%	14	20	4%
O=C(Nc1cccc(Cl)c1)c1csc(-c2ccccc2)n1	-11%	43*	98	-24%
C/C(=N\NC(=O)c1cccnc1)c1ccc(OC2OCCOC2Oc2ccc(/C(C)=N/NC(=O)c3cccnc3)cc2)cc1 (stereo unspecified)	/	16*	54*	4%
O=C(Nc1ccc(NC(=O)C2CC2)cc1)c1ccco1	-2%	43*	63*	-3%
Cn1nc(C(=O)Nc2ccc3c(c2)OCO3)c2ccccc2c1=O	-4%	5	1	-1%
Cc1cccc(/C=N/n2c(-c3ccncc3)n[nH]c2=S)c1	7%	0	-12	-9%
O=C(CSC1=NNC(c2ccccn2)S1)Nc1ccccc1 (stereo unspecified)	-110%	22*	36	?
Oc1ccc(-c2nnc(SCC3CCCCC3)o2)cc1	-13%	22*	82*	-12%
Nc1ccc2c(c1)sc1ccccc12	?	58*	82*	-22%
COc1ccc(CN2C(=O)c3c(c(C)n(C)c3C)C2C(=O)NC2CCC(C)CC2)cc1 (stereo unspecified)	/	-6	-4	1%
O=C(CSCc1ccccc1F)NCc1ccccc1	/	44*	72	1%
SMILES	NS1 function inh	CHX counter	Shiga inhibitor	SARS PLP yeast
COC(CNC(=O)c1cc(C)nn1-c1ccccc1)OC	-19%	2	19	10%
C=CCNC(=O)CN1C(=O)C2C3c4ccccc4C(c4ccccc43)C2C1=O (stereo unspecified)	/	1	9	0%
CC(C)Cc1cc(C(=O)NCc2cccs2)no1	1%	40*	84*	-6%
COC(=O)c1ccc(N/C=C\C(=O)c2ccc3c(c2)OCO3)cc1	-3%	18*	57*	0%
Cc1cc(Cl)nc(SCC(=O)c2ccccc2)n1	5%	45*	81*	1%
C=CCNC1=C(Cl)C(=O)c2ccccc2C1=O	-21%	1	+	-13%
O=C(CC(c1ccccc1)c1cc(Cl)ccc1O)N1CCOCC1 (stereo unspecified)	-12%	-4	-8	7%
Cc1ccc(S(=O)(=O)N(C)CCCC(=O)N2CCN(c3ccccn3)CC2)cc1	-12%	-2	16	?
Cn1ccc(C(=O)NC(=S)N2CCSCC2)n1	3%	12*	12	1%
Cc1cc(N/N=C/c2ccc(Cl)cc2)nc(NCc2ccccc2)n1	-14%	12	-5	-25%
COc1cccc(C(=O)N/N=C/c2ccc(OC)c(COc3ccccc3C(N)=O)c2)c1	-27%	57*	109*	0%
C=CCNC(=O)c1ccc(-c2cccc([N+](=O)[O-])c2)o1	-6%	37*	69*	-3%
CCOc1ccc(C(=S)N2CCCC2)c(OCC)c1	-11%	-1	-7	3%
CCc1ccc(-c2cc3c(=O)n(CC(=O)NCCCN4CCC(Cc5ccccc5)CC4)nc(C)n3n2)cc1	-5%	0	-6	?
COCCNc1ncnc2c1cnn2-c1ccc(Cl)cc1	/	43*	73*	0%
O=c1cnnc(N/N=C/c2c[nH]c3ccccc23)[nH]1	/	-2	13	0%

Screening results: PubChem, National Center for Advancing Translational Sciences (NCATS)
